Laboratory results as given in PubChem BioAssay (NCI).
About 79,000 compounds went through this panel and 15% of them were active in at least one assay; those are over-represented in the sample as a whole. Calls of active or inactive are those of the source. Rule as the data show it: active = growth inhibition above about 70%; inactive = the rest.

Key:
[1] = NCI Yeast Anticancer Drug Screen. Data for the wt1 strain (AID 149);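 also: 0% = growth of vehicle-treated wt1 cultures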; conditions: S. cerevisiae wt1 strain (SPY 50644) growth inhibition, stronger effect = higher value
Summary of the method: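 Yeast wt1 strain exposed to compounds; growth inhibition measured relative to vehicle-treated controls.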

[2] = NCI Yeast Anticancer Drug Screen. Data for the rad50EPP+ strain (AID 151);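 also: 0% = growth of vehicle-treated control cultures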; conditions: S. cerevisiae rad50 mutant strain, stronger effect = higher value
Summary of the method: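 Compounds were applied to the rad50EPP+ yeast strain, which bears a defined DNA repair alteration, and growth inhibition was determined relative to vehicle-treated cultures.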

[3] = NCI Yeast Anticancer Drug Screen. Data for the mgt1 strain (AID 153); conditions: S. cerevisiae mgt1 mutant growth inhibition, stronger effect = higher value
Summary of the method: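 Strain: mgt1 yeast, one of a set carrying defined DNA damage repair or cell cycle control alterations. Compound-treated growth compared with vehicle.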

[4] = NCI Yeast Anticancer Drug Screen. Data for the rad50 strain (AID 155);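 also: 0% = growth of vehicle-only cultures of the same strain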; conditions: S. cerevisiae rad50 strain growth inhibition, stronger effect = higher value
Summary of the method: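 Yeast carrying a defined DNA repair defect were exposed to test compounds, and growth was compared with vehicle-treated controls to give percent inhibition.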

[5] = NCI Yeast Anticancer Drug Screen. Data for the mec2-1 strain (AID 157); conditions: S. cerevisiae mec2-1 strain, stronger effect = higher value
Summary of the method: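 Strain: mec2-1 (DNA repair/cell cycle alteration). Compound exposure, then growth measured; inhibition expressed relative to vehicle.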

[6] = NCI Yeast Anticancer Drug Screen. Data for the rad14 strain (AID 159);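 also: 0% = growth of vehicle-treated control cultures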; conditions: S. cerevisiae rad14 strain growth inhibition, stronger effect = higher value
Summary of the method: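 Yeast cells carrying a defined DNA-repair defect were exposed to compounds, and growth inhibition was calculated relative to vehicle-treated control cultures.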

[7] = NCI Yeast Anticancer Drug Screen. Data for the sgs1 mgt1 strain (AID 161);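 also: 0% = growth of cultures given vehicle only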; conditions: S. cerevisiae sgs1 mgt1 strain, stronger effect = higher value
Summary of the method: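 Test agents were incubated with a DNA-repair-mutant yeast strain. Growth was then read and compared against vehicle-treated controls.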

[8] = NCI Yeast Anticancer Drug Screen. Data for the CLN2oe strain (AID 163);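 also: 0% = growth of vehicle-only control cultures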; conditions: S. cerevisiae CLN2oe strain, stronger effect = higher value
Summary of the method: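 Growth of a genetically modified yeast strain is measured after compound exposure and compared with cultures given vehicle alone.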

[9] = NCI Yeast Anticancer Drug Screen. Data for the cln2 rad14 strain (AID 165);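 also: 0% = growth equal to vehicle treated cultures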; conditions: S. cerevisiae cln2 rad14 strain, stronger effect = higher value
Summary of the method: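 Compounds are applied to the cln2 rad14 yeast strain, and growth is then compared with that of vehicle-treated cultures to give inhibition.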

[10] = NCI Yeast Anticancer Drug Screen. Data for the bub3 strain (AID 167); conditions: S. cerevisiae bub3 mutant strain, stronger effect = higher value
Summary of the method: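 Compounds were applied to a genetically altered yeast strain carrying a cell-cycle control defect. Growth inhibition was scored against vehicle-treated controls.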

[11] = NCI Yeast Anticancer Drug Screen. Data for the wt2 strain (AID 169);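 also: 0% = growth of vehicle-treated yeast cultures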; conditions: S. cerevisiae wt2 strain growth inhibition, stronger effect = higher value
Summary of the method: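 This strain belongs to a panel of yeast strains with defined genetic alterations in DNA damage repair or cell cycle control. Compounds are applied, and growth inhibition is measured against vehicle-treated cultures.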

[12] = NCI Yeast Anticancer Drug Screen. Data for the mlh1 strain (AID 171);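 also: 0% = growth of vehicle-treated control cultures of the same strain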; conditions: S. cerevisiae mlh1 strain growth inhibition, stronger effect = higher value
Summary of the method: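 Growth of the mutant yeast strain after compound exposure, expressed as inhibition relative to vehicle-only controls.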

[13] = NCI Yeast Anticancer Drug Screen. Data for the sgs1 strain (AID 173);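 also: 0% = growth of vehicle-only control cultures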; conditions: S. cerevisiae sgs1 mutant, stronger effect = higher value
Summary of the method: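 Growth of a yeast strain bearing a defined genetic alteration is measured after compound treatment. Inhibition is expressed relative to vehicle-only controls.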

[14] = NCI Yeast Anticancer Drug Screen. Data for the mlh1 rad18 strain (AID 175); conditions: S. cerevisiae mlh1 rad18 strain growth inhibition, stronger effect = higher value
Summary of the method: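 Read-out is yeast growth inhibition, calculated against vehicle-only controls. The compound was applied to a strain engineered with DNA damage repair alterations.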

[15] = NCI Yeast Anticancer Drug Screen. Data for the rad18 strain (AID 177); conditions: S. cerevisiae rad18 mutant growth inhibition, stronger effect = higher value
Summary of the method: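 Growth of the mutant yeast strain after compound exposure, normalised to vehicle-only cultures.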

[16] = at 5.0 µM (retest, dose inferred, filed as 0.5)
[17] = at 50.0 µM (retest, dose inferred, filed as 5.0)

Measured: growth inhibition

COc1cc(C(C)C(C(=O)O)C(=O)C(=O)O)cc(OC)c1OC (stereo unspecified)
inactive: [1]; at 1.2 µM 0% | [1]; at 3.7 µM 2% | [1]; at 11.0 µM 3% | [1]; at 33.0 µM 4% | [1]; at 100.0 µM 5% | [2]; at 1.2 µM -3% | [2]; at 3.7 µM -7% | [2]; at 11.0 µM -4% | [2]; at 33.0 µM -8% | [2]; at 100.0 µM 1% | [3]; at 1.2 µM 1% | [3]; at 3.7 µM 2% | [3]; at 11.0 µM 2% | [3]; at 33.0 µM 1% | [3]; at 100.0 µM 21% | [4]; at 1.2 µM 3% | [4]; at 3.7 µM 3% | [4]; [16] -41% | [4]; at 11.0 µM 4% | [4]; at 33.0 µM 5% | [4]; [17] -9% | [4]; at 50.0 µM 0.85% | [4]; at 100.0 µM 4% | [5]; at 1.2 µM -5% | [5]; at 3.7 µM -3% | [5]; [16] 7% | [5]; at 11.0 µM -3% | [5]; at 33.0 µM -2% | [5]; [17] -4% | [5]; at 50.0 µM 9.9% | [5]; at 100.0 µM 0% | [6]; at 1.2 µM -1% | [6]; at 3.7 µM -2% | [6]; at 11.0 µM 2% | [6]; at 33.0 µM 3% | [6]; at 100.0 µM 5% | [7]; [16] -5% | [7]; [17] 2% | [7]; at 50.0 µM -3.75% | [8]; at 1.2 µM 2% | [8]; at 3.7 µM 5% | [8]; at 11.0 µM 4% | [8]; at 33.0 µM 5% | [8]; at 100.0 µM 7% | [9]; [16] 10% | [9]; at 50.0 µM -22.4% | [10]; at 1.2 µM 1% | [10]; at 3.7 µM -1% | [10]; [16] 4% | [10]; at 11.0 µM -6% | [10]; at 33.0 µM -3% | [10]; [17] 11% | [10]; at 50.0 µM 44.6% | [10]; at 100.0 µM -2% | [11]; at 1.2 µM 1% | [11]; at 3.7 µM 0% | [11]; at 11.0 µM 2% | [11]; at 33.0 µM -1% | [11]; at 100.0 µM 2% | [12]; at 1.2 µM 0% | [12]; at 3.7 µM 0% | [12]; at 11.0 µM 2% | [12]; at 33.0 µM 3% | [12]; at 100.0 µM 6% | [13]; at 1.2 µM -1% | [13]; at 3.7 µM -1% | [13]; at 11.0 µM 0% | [13]; at 33.0 µM 2% | [13]; at 100.0 µM 6% | [14]; [16] -3% | [14]; [17] 41% | [14]; at 50.0 µM 44.9% | [15]; at 1.2 µM -5% | [15]; at 3.7 µM -2% | [15]; at 11.0 µM -4% | [15]; at 33.0 µM 1% | [15]; at 100.0 µM 9%
active: [9]; [17] 76%

CN(C)CCNC(=O)c1cccc2nc3c(ccc4ccccc43)nc12
inactive: [1]; at 1.2 µM -3% | [1]; at 3.7 µM -2% | [1]; at 11.0 µM 2% | [1]; at 33.0 µM 17% | [2]; at 1.2 µM -3% | [2]; at 3.7 µM 1% | [2]; at 11.0 µM 15% | [3]; at 1.2 µM -1% | [3]; at 3.7 µM -1% | [3]; at 11.0 µM 1% | [3]; at 33.0 µM 31% | [4]; at 1.2 µM 3% | [4]; at 3.7 µM 26% | [4]; [16] 13% | [4]; at 11.0 µM 67% | [5]; at 1.2 µM -1% | [5]; at 3.7 µM 2% | [5]; [16] 5% | [5]; at 11.0 µM 10% | [5]; at 33.0 µM 25% | [5]; [17] 23% | [6]; at 1.2 µM -2% | [6]; at 3.7 µM 2% | [6]; at 11.0 µM 14% | [6]; at 33.0 µM 50% | [7]; [16] 3% | [7]; [17] 37% | [7]; at 50.0 µM 40.2% | [8]; at 1.2 µM -5% | [8]; at 3.7 µM -1% | [8]; at 11.0 µM -2% | [8]; at 33.0 µM 18% | [9]; [16] 4% | [9]; [17] 57% | [9]; at 50.0 µM 26.9% | [10]; at 1.2 µM 1% | [10]; at 3.7 µM 3% | [10]; [16] -40% | [10]; at 11.0 µM 5% | [10]; at 33.0 µM 24% | [10]; [17] 43% | [10]; at 50.0 µM 24.1% | [11]; at 1.2 µM -2% | [11]; at 3.7 µM 6% | [11]; at 11.0 µM -2% | [11]; at 33.0 µM 13% | [12]; at 1.2 µM -1% | [12]; at 3.7 µM 0% | [12]; at 11.0 µM 3% | [12]; at 33.0 µM 28% | [13]; at 1.2 µM -4% | [13]; at 3.7 µM -4% | [13]; at 11.0 µM 1% | [13]; at 33.0 µM 30% | [14]; [16] 7% | [15]; at 1.2 µM -2% | [15]; at 3.7 µM 2% | [15]; at 11.0 µM 11% | [15]; at 33.0 µM 61%
active: [1]; at 100.0 µM 85% | [2]; at 33.0 µM 75% | [2]; at 100.0 µM 96% | [3]; at 100.0 µM 99% | [4]; at 33.0 µM 91% | [4]; [17] 94% | [4]; at 50.0 µM 90% | [4]; at 100.0 µM 98% | [5]; at 50.0 µM 73.8% | [5]; at 100.0 µM 94% | [6]; at 100.0 µM 99% | [8]; at 100.0 µM 72% | [10]; at 100.0 µM 97% | [11]; at 100.0 µM 92% | [12]; at 100.0 µM 98% | [13]; at 100.0 µM 98% | [14]; [17] 92% | [14]; at 50.0 µM 90.2% | [15]; at 100.0 µM 99%
